Assay results from PubChem BioAssay AID1159580 (chemical genetic matrix, 2015).
Where “and” joins values, the source holds several entries; their conditions need not be identical. Equal entries are not always repeated. The campaign covered roughly 5,500 compounds. About 2,000 (36%) were called active. Another 18% or so got no clear call; they are omitted. Some of the results follow. Unmarked numbers belong to inactive results. Cut-off read from the data, not from the text of the source: active = normalized growth mostly below about 0.91 (no sharp cut-off); inconclusive = no clear call, values can overlap the other calls; inactive = mostly above about 0.92.

Test: chemical genetic growth profiling, strain panel (AID 1159580);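 note: tested at 20 µM; growth read once vehicle control cultures reached saturation at 30 °C; 1 = growth at the plate median or of vehicle wells; lower values mean less growth of the strain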
Conditions: S. cerevisiae deletion strains, growth OD

COC(=O)/C=C/C(C)=C/C=C/C(C)=C/C=C/C=C(C)/C=C/C=C(C)/C=C/C(=O)O
normalized growth (locus YAL013W, strain DEP1, active compounds read low): 1
normalized growth (locus YAL021C, strain ccr4, active compounds read low): 1.02
normalized growth (locus YAL026C, strain drs2, active compounds read low): 1.02
normalized growth (locus YAL030W, strain snc1, active compounds read low): 1.02
normalized growth (locus YBL061C, strain skt5, active compounds read low): 1.04
normalized growth (locus YBR009C, strain hhf1, active compounds read low): 1.02
normalized growth (locus YBR021W, strain FUR4, active compounds read low): 1.03
normalized growth (locus YBR023C, strain chs3, active compounds read low): 1.03
normalized growth (locus YBR171W, strain sec66, active compounds read low): 1.03
normalized growth (locus YBR229C, strain ROT2, active compounds read low): 1.02
normalized growth (locus YBR231C, strain swc5, active compounds read low): 1.02
normalized growth (locus YBR279W, strain paf1, active compounds read low): 0.988
normalized growth (locus YCL011C, strain gbp2, active compounds read low): 1.02
normalized growth (locus YCL016C, strain dcc1, active compounds read low): 1.02
normalized growth (locus YCL029C, strain bik1, active compounds read low): 1.01
normalized growth (locus YCL061C, strain MRC1, active compounds read low): 1.02
normalized growth (locus YCL069W, strain vba3, active compounds read low): 1.02
normalized growth (locus YCR088W, strain abp1, active compounds read low): 1.02
normalized growth (locus YDL005C, strain med2, active compounds read low): 1.01
normalized growth (locus YDL035C, strain GPR1, active compounds read low): 1.02
normalized growth (locus YDL040C, strain nat1, active compounds read low): 1.01
normalized growth (locus YDL074C, strain BRE1, active compounds read low): 1
normalized growth (locus YDL101C, strain DUN1, active compounds read low): 1.02
normalized growth (locus YDL134C, strain PPH21, active compounds read low): 1.04
normalized growth (locus YDL185W, strain tfp1, active compounds read low): 1.02
normalized growth (locus YDL192W, strain arf1, active compounds read low): 1.01
normalized growth (locus YDR001C, strain nth1, active compounds read low): 1.03
normalized growth (locus YDR069C, strain doa4, active compounds read low): 1.04
normalized growth (locus YDR101C, strain arx1, active compounds read low): 0.997
normalized growth (locus YDR137W, strain rgp1, active compounds read low): 1.05
normalized growth (locus YDR150W, strain NUM1, active compounds read low): 1.02
normalized growth (locus YDR159W, strain sac3, active compounds read low): 1.05
normalized growth (locus YDR162C, strain NBP2, active compounds read low): 1.03
normalized growth (locus YDR195W, strain ref2): 0.993
normalized growth (locus YDR297W, strain sur2, active compounds read low): 1.03
normalized growth (locus YDR318W, strain mcm21, active compounds read low): 1
normalized growth (locus YDR334W, strain swr1, active compounds read low): 1.02
normalized growth (locus YDR335W, strain msn5, active compounds read low): 1.02
normalized growth (locus YDR388W, active compounds read low): 0.998
normalized growth (locus YDR392W, strain spt3, active compounds read low): 1.03
normalized growth (locus YDR502C, strain sam2, active compounds read low): 1.01
normalized growth (locus YEL003W, strain gim4, active compounds read low): 1.02
normalized growth (locus YEL037C, strain rad23, active compounds read low): 1.02
normalized growth (locus YEL061C, strain CIN8 (second series), active compounds read low): 1.01
normalized growth (locus YEL061C, strain CIN8, active compounds read low): 1.01
normalized growth (locus YER015W, strain faa2, active compounds read low): 1.02
normalized growth (locus YER016W, strain bim1, active compounds read low): 1.01
normalized growth (locus YER110C, active compounds read low): 0.989
normalized growth (locus YER111C, strain swi4, active compounds read low): 1.02
normalized growth (locus YER155C, strain BEM2 (second series), active compounds read low): 1.03
normalized growth (locus YER155C, strain BEM2, active compounds read low): 0.994
normalized growth (locus YER167W, strain BCK2, active compounds read low): 1.01
normalized growth (locus YFR010W, strain ubp6, active compounds read low): 1.02
normalized growth (locus YGL078C, strain dbp3, active compounds read low): 0.993
normalized growth (locus YGL086W, strain mad1, active compounds read low): 0.986
normalized growth (locus YGL167C, strain pmr1, active compounds read low): 1.03
normalized growth (locus YGL173C, strain kem1, active compounds read low): 1.02
normalized growth (locus YGL227W, strain vid30, active compounds read low): 1.03
normalized growth (locus YGL240W, strain doc1, active compounds read low): 1.02
normalized growth (locus YGL248W, strain PDE1, active compounds read low): 1.02
normalized growth (locus YGL253W, strain hxk2, active compounds read low): 1.02
normalized growth (locus YGR078C, strain PAC10, active compounds read low): 1.03
normalized growth (locus YGR135W, strain pre9, active compounds read low): 1
normalized growth (locus YGR252W, strain gcn5, active compounds read low): 0.983
normalized growth (locus YHR013C, strain ard1, active compounds read low): 1.01
normalized growth (locus YHR027C, strain rpn1, active compounds read low): 1.03
normalized growth (locus YHR030C, strain SLT2, active compounds read low): 1.02 and 0.885
normalized growth (locus YHR079C, strain IRE1 (second series), active compounds read low): 0.986
normalized growth (locus YHR079C, strain IRE1, active compounds read low): 0.897
normalized growth (locus YHR094C, strain hxt1, active compounds read low): 0.994
normalized growth (locus YHR129C, strain ARP1, active compounds read low): 1.01
normalized growth (locus YHR142W, strain chs7, active compounds read low): 1.03
normalized growth (locus YHR200W, strain rpn10, active compounds read low): 1.01
normalized growth (locus YIL066C, strain RNR3, active compounds read low): 1.03
normalized growth (locus YIL073C, strain SPO22, active compounds read low): 1.01
normalized growth (locus YIL125W, strain kgd1, active compounds read low): 0.997
normalized growth (locus YIR030C, strain dcg1, active compounds read low): 0.995
normalized growth (locus YJL092W, strain hpr5, active compounds read low): 1.03
normalized growth (locus YJL095W, strain BCK1 (second series), active compounds read low): 1.02
normalized growth (locus YJL095W, strain BCK1, active compounds read low): 1.04 and 0.924
normalized growth (locus YJL115W, strain asf1, active compounds read low): 1.01
normalized growth (locus YJL129C, strain trk1, active compounds read low): 1.02
normalized growth (locus YJL134W, strain LCB3, active compounds read low): 1.01
normalized growth (locus YJL154C, strain vps35, active compounds read low): 1.01
normalized growth (locus YJL164C, strain tpk1, active compounds read low): 1.03
normalized growth (locus YJL166W, strain qcr8, active compounds read low): 1.03
normalized growth (locus YJL168C, strain set2, active compounds read low): 0.994
normalized growth (locus YJL187C, strain SWE1 (second series), active compounds read low): 1.03
normalized growth (locus YJL187C, strain SWE1, active compounds read low): 1.02
normalized growth (locus YJR043C, strain POL32, active compounds read low): 1.03
normalized growth (locus YJR066W, strain TOR1, active compounds read low): 0.898
normalized growth (locus YJR075W, strain HOC1, active compounds read low): 1.04
normalized growth (locus YKL009W, strain mrt4, active compounds read low): 0.996
normalized growth (locus YKL068W, active compounds read low): 1.01
normalized growth (locus YKL085W, strain MDH1 (second series), active compounds read low): 0.989
normalized growth (locus YKL085W, strain MDH1, active compounds read low): 0.989
normalized growth (locus YKL160W, strain elf1, active compounds read low): 1.02
normalized growth (locus YKL190W, strain CNB1, active compounds read low): 1.01
normalized growth (locus YKR001C, strain vps1, active compounds read low): 1.01
normalized growth (locus YKR026C, strain gcn3, active compounds read low): 1.02
normalized growth (locus YKR091W, strain srl3, active compounds read low): 1.02
normalized growth (locus YLL001W, strain dnm1, active compounds read low): 1.02
normalized growth (locus YLL026W, active compounds read low): 1.02
normalized growth (locus YLL041C, strain sdh2, active compounds read low): 1.02
normalized growth (locus YLR027C, strain aat2, active compounds read low): 1.02
normalized growth (locus YLR039C, strain RIC1, active compounds read low): 1.08
normalized growth (locus YLR058C, strain SHM2, active compounds read low): 1.01
normalized growth (locus YLR102C, strain apc9, active compounds read low): 0.988
normalized growth (locus YLR113W, strain HOG1, active compounds read low): 0.844 (active)
normalized growth (locus YLR221C, strain rsa3, active compounds read low): 1.02
normalized growth (locus YLR258W, strain gsy2, active compounds read low): 1.02
normalized growth (locus YLR262C, strain YPT6 (second series), active compounds read low): 1.06
normalized growth (locus YLR262C, strain YPT6, active compounds read low): 1.04
normalized growth (locus YLR268W, strain sec22, active compounds read low): 1.02
normalized growth (locus YLR320W, strain mms22, active compounds read low): 1.04
normalized growth (locus YLR330W, strain CHS5, active compounds read low): 1.02
normalized growth (locus YLR342W, strain FKS1 (second series), active compounds read low): 1.01
normalized growth (locus YLR342W, strain FKS1, active compounds read low): 1.03
normalized growth (locus YLR357W, strain rsc2, active compounds read low): 1.02
normalized growth (locus YLR370C, strain arc18, active compounds read low): 1.02
normalized growth (locus YLR371W, strain rom2, active compounds read low): 0.988
normalized growth (locus YLR384C, strain iki3, active compounds read low): 1.02
normalized growth (locus YLR418C, strain cdc73, active compounds read low): 1.01
normalized growth (locus YML016C, strain PPZ1, active compounds read low): 1.02
normalized growth (locus YML032C, strain rad52, active compounds read low): 0.982
normalized growth (locus YML120C, strain ndi1, active compounds read low): 1.02
normalized growth (locus YML124C, strain tub3, active compounds read low): 0.996
normalized growth (locus YMR058W, strain fet3, active compounds read low): 1.03
normalized growth (locus YMR078C, strain ctf18, active compounds read low): 0.993
normalized growth (locus YMR125W, strain sto1, active compounds read low): 1.01
normalized growth (locus YMR129W, active compounds read low): 1.02
normalized growth (locus YMR205C, strain PFK2, active compounds read low): 1.03
normalized growth (locus YMR223W, strain ubp8, active compounds read low): 1.01
normalized growth (locus YMR231W, strain pep5, active compounds read low): 1.01
normalized growth (locus YMR263W, strain SAP30, active compounds read low): 1.02
normalized growth (locus YMR307W, strain GAS1, active compounds read low): 1.04
normalized growth (locus YNL067W, strain RPL9B, active compounds read low): 1.02
normalized growth (locus YNL071W, strain lat1, active compounds read low): 1.02
normalized growth (locus YNL128W, strain TEP1, active compounds read low): 1.01
normalized growth (locus YNL183C, strain NPR1, active compounds read low): 0.908
normalized growth (locus YNL209W, strain ssb2, active compounds read low): 1.02
normalized growth (locus YNL233W, strain BNI4, active compounds read low): 1.03
normalized growth (locus YNL248C, strain rpa49, active compounds read low): 1.01
normalized growth (locus YNL250W, strain rad50, active compounds read low): 0.986
normalized growth (locus YNL271C, strain bni1, active compounds read low): 0.998
normalized growth (locus YNL298W, strain CLA4, active compounds read low): 0.991
normalized growth (locus YNL307C, strain MCK1, active compounds read low): 1
normalized growth (locus YNL322C, strain KRE1 (second series), active compounds read low): 1.02
normalized growth (locus YNL322C, strain KRE1, active compounds read low): 1.01
normalized growth (locus YNR049C, strain mso1, active compounds read low): 1.02
normalized growth (locus YNR052C, strain pop2, active compounds read low): 0.998
normalized growth (locus YOL006C, strain TOP1, active compounds read low): 1.11
normalized growth (locus YOL012C, strain htz1): 1.19
normalized growth (locus YOL147C, strain pex11, active compounds read low): 0.996
normalized growth (locus YOR001W, strain rrp6, active compounds read low): 1.02
normalized growth (locus YOR061W, strain CKA2, active compounds read low): 1.02
normalized growth (locus YOR069W, strain VPS5, active compounds read low): 1.01
normalized growth (locus YOR070C, strain gyp1, active compounds read low): 1.02
normalized growth (locus YOR080W, strain dia2, active compounds read low): 1.02
normalized growth (locus YOR083W, strain WHI5, active compounds read low): 1.01
normalized growth (locus YOR106W, strain vam3, active compounds read low): 1.02
normalized growth (locus YOR136W, strain idh2, active compounds read low): 1
normalized growth (locus YOR144C, strain elg1, active compounds read low): 1
normalized growth (locus YOR184W, strain ser1, active compounds read low): 1.01
normalized growth (locus YOR231W, strain MKK1, active compounds read low): 0.901
normalized growth (locus YOR265W, strain rbl2, active compounds read low): 1.02
normalized growth (locus YOR270C, strain vph1, active compounds read low): 0.954
normalized growth (locus YOR290C, strain snf2, active compounds read low): 1.02
normalized growth (locus YOR316C, strain cot1, active compounds read low): 0.989
normalized growth (locus YPL051W, strain arl3, active compounds read low): 1.02
normalized growth (locus YPL078C, strain atp4, active compounds read low): 1.02
normalized growth (locus YPL106C, strain sse1, active compounds read low): 1.05
normalized growth (locus YPL240C, strain hsp82, active compounds read low): 1.03
normalized growth (locus YPL256C, strain CLN2, active compounds read low): 0.894
normalized growth (locus YPR119W, strain clb2, active compounds read low): 1
normalized growth (locus YPR141C, strain kar3, active compounds read low): 0.995
normalized growth (locus YPR163C, strain tif3, active compounds read low): 1
normalized growth (locus YPR167C, strain met16, active compounds read low): 0.996
normalized growth (strain wtn01, active compounds read low): 1.01
